Here are results for 31 compounds from PubChem BioAssay (EPA / NIEHS).

Each structure is given as a SMILES string. Calls of active or inactive are those of the source. The calls were made as follows: active = hit-call score of the fitted dose curve at least 0.9, where 1 is the maximum; inactive = score below 0.9.

A short description of one test: CCTE_Shafer_MEA_acute_cross_correlation_area: CCTE's Neural Acute Assay for Area of Cross Correlation, Shafer Lab (AID 2284024).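 Also: area under pooled inter-electrode spike cross-correlation near zero lag as percent change from own baseline; curves fitted for loss of cross-correlation area so actives lower synchrony.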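 As to outcome: rat primary cortical neuron networks on 48-well MEA at DIV 13 or 15 with 40 min exposure.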 In outline: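 Extracellular recordings from cultured rat cortical neurons measure network synchrony as cross-correlation area; each well's post-compound value (0.03-40 uM, 40 min) is compared with its own 40 min baseline to give percent change.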
With `OC(c1ccc(Cl)cc1)(c1ccc(Cl)cc1)C(Cl)(Cl)Cl`, the compound was called inactive.
For the compound `CC1(C)C(C(=O)OC(C#N)c2cccc(Oc3ccccc3)c2)C1(C)C` (configuration not stated), the AC50 is 0.645 µM (active).
For the compound `Cn1c(-c2ccccc2)cc(-c2ccccc2)[n+]1C`, the compound was classed as inactive.
The same measure, in the same setting: under `CCCC(=NOCC)C1=C(O)CC(CC(C)SCC)CC1=O` (configuration not stated) stands “inactive”; under `CC1(C)C(C=C(Cl)Cl)C1C(=O)OC(C#N)c1cccc(Oc2ccccc2)c1` (configuration not stated), “inactive”.
Turning to `CC(C)=CC1C(C(=O)OCc2coc(Cc3ccccc3)c2)C1(C)C` (configuration not stated), the result was inactive.
Take `CNC(=O)Oc1cccc2ccccc12`: the compound was classed as inactive.
Still for that read-out and setting: the entry for `C=C(C)CN(CC)c1c([N+](=O)[O-])cc(C(F)(F)F)cc1[N+](=O)[O-]` is “inactive”.
With `COC(=O)N(C(=O)N1CO[C@@]2(C(=O)OC)Cc3cc(Cl)ccc3C2=N1)c1ccc(OC(F)(F)F)cc1`, the outcome was inactive.
For the compound `CO/N=C(/C1=NOCCO1)c1ccccc1Oc1ncnc(Oc2ccccc2Cl)c1F`, the result was inactive.
Still for that read-out and setting: under `Cc1c(COC(=O)[C@@H]2[C@H](/C=C(\Cl)C(F)(F)F)C2(C)C)cccc1-c1ccccc1` stands “inactive”.
Same read-out and setting: under `CCOc1cc(C(C)(C)C)ccc1C1COC(c2c(F)cccc2F)=N1` (configuration not stated) stands “inactive”; under `Cc1ccc(N=CN(C)C=Nc2ccc(C)cc2C)c(C)c1`, “inactive”.
`Nc1c(Cl)c(F)nc(OCC(=O)O)c1Cl`: the result was inactive.
On to `COCC(=O)N(c1c(C)cccc1C)C(C)C(=O)OC` (configuration not stated), for which the call was inactive.
Still for that read-out and setting: the entry for `CC(C)C1(C)N=C(c2ncccc2C(=O)O)NC1=O` (configuration not stated) is “inactive”; for `CC(C)N1C(=O)N(c2ccccc2)CSC1=NC(C)(C)C` it is “inactive”.
As for `Cc1nc(N(C)C)nc(OC(=O)N(C)C)c1C`, the compound was classed as inactive.
As for `CN/C(=N\[N+](=O)[O-])NCc1cnc(Cl)s1`, the AC50 is 0.16 µM (active).
For the compound `COP(=S)(OC)SCn1nnc2ccccc2c1=O`, the outcome was inactive.
As for `CCCCC(O)(Cn1cncn1)c1ccc(Cl)cc1Cl` (configuration not stated), the call was inactive.
Consider `CCCN(CC)CC1COC2(CCC(C(C)(C)C)CC2)O1` (configuration not stated), for which the call was inactive.
Same read-out and setting: under `Clc1nc(Cl)nc(Nc2ccccc2Cl)n1` stands “inactive”; under `N#CN=C1SCCN1Cc1ccc(Cl)nc1`, “inactive”; under `CCOc1nc(F)cc2nc(S(=O)(=O)Nc3c(Cl)cccc3Cl)nn12`, “inactive”.
In the case of `CCOP(=O)(OCC)Oc1nc(Cl)c(Cl)cc1Cl`, the outcome was inactive.
Same read-out and setting: under `CCOC(=O)C(C)OC(=O)c1cc(Oc2ccc(C(F)(F)F)cc2Cl)ccc1[N+](=O)[O-]` (configuration not stated) stands “inactive”.
Same read-out and setting: the entry for `CC(C)N1C(=O)c2ccccc2NS1(=O)=O` is “inactive”; for `CC1(C)CCC(=Cc2ccc(Cl)cc2)C1(O)Cn1cncn1` (configuration not stated) it is “inactive”; for `O=C(Nc1ccccc1-c1ccc(Cl)cc1)c1cccnc1Cl` it is “inactive”.
On the same count and under the same terms, the entry for `N#Cc1c[nH]cc1-c1cccc2c1OC(F)(F)O2` is “inactive”.

A further test in a line: CCTE_Shafer_MEA_acute_cross_correlation_HWHM: CCTE's Neural Acute Assay for Cross Correlation at Half Width at Half Maximum, Shafer Lab (AID 2284026).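 Also: percent change per well from pre-dose baseline in spike cross-correlogram half width; hits are a decrease in cross-correlogram half width relative to DMSO.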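 As to outcome: spontaneous network firing of rat primary cortical neurons on multiwell microelectrode arrays.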 Summed up:
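Percent change in cross-correlogram half width at half maximum, narrower meaning more synchrony, was derived per well from paired 40-min recordings before and during exposure to 0.03-40 uM compound in rat cortical cultures at 37 C.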
In the case of `OC(c1ccc(Cl)cc1)(c1ccc(Cl)cc1)C(Cl)(Cl)Cl`, the AC50 is 5.32 µM (active).
Same read-out and setting: under `CC1(C)C(C(=O)OC(C#N)c2cccc(Oc3ccccc3)c2)C1(C)C` (configuration not stated) stands 28.6 µM (active).
Take `Cn1c(-c2ccccc2)cc(-c2ccccc2)[n+]1C`: the half-maximal activity concentration (AC50) is 20 µM (active).
On the same count and under the same terms, the figure for `CCCC(=NOCC)C1=C(O)CC(CC(C)SCC)CC1=O` (configuration not stated) is 30.7 µM (active).
Turning to `CC1(C)C(C=C(Cl)Cl)C1C(=O)OC(C#N)c1cccc(Oc2ccccc2)c1` (configuration not stated), the call was inactive.
On the same count and under the same terms, the entry for `CC(C)=CC1C(C(=O)OCc2coc(Cc3ccccc3)c2)C1(C)C` (configuration not stated) is “inactive”; for `CNC(=O)Oc1cccc2ccccc12` it is “inactive”.
Still for that read-out and setting: the entry for `C=C(C)CN(CC)c1c([N+](=O)[O-])cc(C(F)(F)F)cc1[N+](=O)[O-]` is “inactive”.
Take `COC(=O)N(C(=O)N1CO[C@@]2(C(=O)OC)Cc3cc(Cl)ccc3C2=N1)c1ccc(OC(F)(F)F)cc1`: the AC50 is 24.3 µM (active).
Same read-out and setting: under `CO/N=C(/C1=NOCCO1)c1ccccc1Oc1ncnc(Oc2ccccc2Cl)c1F` stands 20 µM (active); under `Cc1c(COC(=O)[C@@H]2[C@H](/C=C(\Cl)C(F)(F)F)C2(C)C)cccc1-c1ccccc1`, 2.29 µM (active).
On to `CCOc1cc(C(C)(C)C)ccc1C1COC(c2c(F)cccc2F)=N1` (configuration not stated), for which the AC50 is 20 µM (active).
Regarding `Cc1ccc(N=CN(C)C=Nc2ccc(C)cc2C)c(C)c1`, the compound was classed as inactive.
Turning to `Nc1c(Cl)c(F)nc(OCC(=O)O)c1Cl`, the compound was called inactive.
On the same count and under the same terms, the entry for `COCC(=O)N(c1c(C)cccc1C)C(C)C(=O)OC` (configuration not stated) is “inactive”; for `CC(C)C1(C)N=C(c2ncccc2C(=O)O)NC1=O` (configuration not stated) it is “inactive”.
Take `CC(C)N1C(=O)N(c2ccccc2)CSC1=NC(C)(C)C`: the AC50 was 20 µM (active).
For `Cc1nc(N(C)C)nc(OC(=O)N(C)C)c1C`, the call was inactive.
Regarding `CN/C(=N\[N+](=O)[O-])NCc1cnc(Cl)s1`, the call was inactive.
Consider `COP(=S)(OC)SCn1nnc2ccccc2c1=O`, for which the result was inactive.
Turning to `CCCCC(O)(Cn1cncn1)c1ccc(Cl)cc1Cl` (configuration not stated), the compound was classed as inactive.
As for `CCCN(CC)CC1COC2(CCC(C(C)(C)C)CC2)O1` (configuration not stated), the compound was called inactive.
For the compound `Clc1nc(Cl)nc(Nc2ccccc2Cl)n1`, the result was inactive.
Consider `N#CN=C1SCCN1Cc1ccc(Cl)nc1`, for which the result was inactive.
For `CCOc1nc(F)cc2nc(S(=O)(=O)Nc3c(Cl)cccc3Cl)nn12`, the result was inactive.
For the compound `CCOP(=O)(OCC)Oc1nc(Cl)c(Cl)cc1Cl`, the AC50 is 34.8 µM (active).
Consider `CCOC(=O)C(C)OC(=O)c1cc(Oc2ccc(C(F)(F)F)cc2Cl)ccc1[N+](=O)[O-]` (configuration not stated), for which the compound was classed as inactive.
On the same count and under the same terms, the entry for `CC(C)N1C(=O)c2ccccc2NS1(=O)=O` is “inactive”; for `CC1(C)CCC(=Cc2ccc(Cl)cc2)C1(O)Cn1cncn1` (configuration not stated) it is “inactive”.
For `O=C(Nc1ccccc1-c1ccc(Cl)cc1)c1cccnc1Cl`, the AC50 is 23.5 µM (active).
Same read-out and setting: the figure for `N#Cc1c[nH]cc1-c1cccc2c1OC(F)(F)O2` is 20 µM (active).
